We go through 13 compounds from PubChem BioAssay (EPA / NIEHS).

By AC50 is commonly meant the concentration giving half of the maximal activity seen.

In experiment [1] the target is Cellular tumor antigen p53 (Homo sapiens) (UniProt P04637). Briefly: TOX21_p53_BLA_p2_ratio: Tox21 HCT-116 p53 Agonism Beta-lactamase Assay, Ratio, Phase 2 (AID 2283592). In outline: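 An inducible beta-lactamase reporter in HCT116 cells signals p53 pathway activation. After 16 h chemical exposure at 37C, cells load CCF4-AM substrate for 2 h at room temperature; activity is the cleaved/uncleaved emission ratio relative to DMSO.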
Cellular tumor antigen p53 (Homo sapiens), sequence (P04637 whole entry, looked up): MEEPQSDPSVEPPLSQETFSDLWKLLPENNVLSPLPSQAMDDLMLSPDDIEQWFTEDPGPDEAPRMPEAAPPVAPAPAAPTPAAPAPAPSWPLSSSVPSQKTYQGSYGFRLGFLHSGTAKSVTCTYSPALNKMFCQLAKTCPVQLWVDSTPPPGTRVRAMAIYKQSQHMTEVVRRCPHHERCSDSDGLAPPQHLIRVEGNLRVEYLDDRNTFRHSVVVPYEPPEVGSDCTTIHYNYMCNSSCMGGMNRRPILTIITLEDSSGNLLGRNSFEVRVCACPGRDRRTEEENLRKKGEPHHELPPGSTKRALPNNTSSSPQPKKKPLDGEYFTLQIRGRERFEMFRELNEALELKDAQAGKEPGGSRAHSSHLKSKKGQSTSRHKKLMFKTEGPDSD

For experiment [2] the target is unchanged. Briefly: TOX21_p53_BLA_p3_ratio: Tox21 HCT-116 p53 Agonism Beta-lactamase Assay, Ratio, Phase 3 (AID 2283596). In outline:
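HCT116 p53-bla cells (4000/well) given compound in DMSO (217-fold dilution) after 5 h, incubated 16 h at 37C. CCF4-AM substrate 2 h at room temperature; 460/530 nm emission ratio, gain fitted against DMSO.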

The nature of experiment [3]: TOX21_p53_BLA_p4_viability: Viability Assessment in the Tox21 HCT-116 p53 Agonism Beta-lactamase Assay, Phase 4 (AID 2283597).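 Also: hits lower the luminescence signal meaning cytotoxicity.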 The procedure, abridged:
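Compound exposure of HCT116 cells lasts 16 h at 37C, 5% CO2, with DMSO stocks diluted 217-fold. Cellular ATP is then quantified by CellTiter-Glo luminescence after 30 min at room temperature.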

In experiment [4] the target is Cellular tumor antigen p53 (Homo sapiens) (UniProt P04637). Briefly: TOX21_p53_BLA_p5_ratio: Tox21 HCT-116 p53 Agonism Beta-lactamase Assay, Ratio, Phase 5 (AID 2283599). The procedure, abridged: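 HCT-116 cells carrying a p53-inducible beta-lactamase reporter were seeded at 4000 cells/well and dosed after 5 h with compound in DMSO (217-fold dilution). After 16 h at 37C, CCF4-AM substrate was added for 2 h, and the 460/530 nm emission ratio was scored as gain-of-signal versus DMSO.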

Experiment [5] has the same target. Briefly: TOX21_p53_BLA_p4_ratio: Tox21 HCT-116 p53 Agonism Beta-lactamase Assay, Ratio, Phase 4 (AID 2283601). The procedure, abridged: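 HCT116 cells carrying an inducible beta-lactamase reporter were plated at 4000 cells/well, rested 5 h, then exposed to compounds in DMSO (217-fold dilution) for 16 h at 37C. CCF4-AM substrate was loaded 2 h at room temperature; 460/530 nm emission ratio scored gain-of-signal versus DMSO.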

A short description of experiment [6]: TOX21_p53_BLA_p5_viability: Viability Assessment in the Tox21 HCT-116 p53 Agonism Beta-lactamase Assay, Phase 5 (AID 2283600). The procedure, abridged:
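Counter-readout for cytotoxicity: ATP-dependent luminescence from CellTiter-Glo, read in the beta-lactamase wells after 30 min at RT, following a 16 h compound exposure at 37C.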

Experiment [7] has as its target Thyroid hormone receptor alpha (Rattus norvegicus) + Thyroid hormone receptor beta (Rattus norvegicus) (UniProt P18113+P63059). Briefly: TOX21_TR_LUC_GH3_Antagonist_Followup: Tox21 GH3 Thyroid Hormone Receptor Antagonism Luciferase Follow-Up Assay (AID 2283942). In outline:
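Rat pituitary GH3 cells with a TRα/TRβ-driven luciferase reporter, 5 h attachment, then 15 concentrations (92 uM to 5nM final) plus 1.0 nM T3 agonist, 24 h at 37C/5% CO2. ONE-Glo luminescence; signal change fitted against DMSO baseline.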

The target of another experiment is THRA (gene 7067) (UniProt P10827). Briefly: TOX21_TRA_COA_Antagonist_Followup_ratio: Tox21 Thyroid Hormone Receptor alpha Antagonism through Coactivator Recruitment Follow-Up Assay, Ratio (AID 2283953). In outline:
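This follow-up to the GH3 luciferase screen checks specificity in a cell-free format. It measures SRC-2 coactivator peptide binding to TRα LBD by TR-FRET and scores loss of ratio signal relative to DMSO.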

The nature of experiment [8]: TOX21_TRB_BLA_Antagonist_Followup_viability: Viability Assessment in the Tox21 Thyroid Hormone Receptor beta Antagonism Beta-lactamase (BLA) Follow-Up Assay (AID 2283961). The procedure, abridged: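 Cytotoxicity is measured in parallel with the antagonist-mode TRβ beta-lactamase screen, using ATP-coupled luciferase luminescence. Engineered HEK293T cells are treated for 18 h with 11-point compound series in triplicate.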

In another experiment the target is THRB (gene 7068) (UniProt P10828). Nature of the experiment: TOX21_TRB_COA_Antagonist_Followup_ratio: Tox21 Thyroid Hormone Receptor beta Antagonism through Coactivator Recruitment Follow-Up Assay, Ratio (AID 2283967). In outline:
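Cell-free TR-FRET coactivator recruitment with GST-tagged TRβ LBD (5.0 nM) and fluorescein-labeled SRC-2 peptide (200 nM) detected by terbium anti-GST antibody (2 nM). The 520:495 nm emission ratio was normalized to DMSO (0%) and T3 (100%).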

Experiment [9] concerns the target PGR (gene 5241) (UniProt P06401). Briefly: TOX21_PR_BLA_Followup_Agonist_ratio: Tox21 HEK293 Progesterone Receptor (PR) Agonism Beta-lactamase Follow-Up Assay, Ratio (AID 2283933). In outline:
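Agonist-mode follow-up in HEK293T cells carrying a UAS-driven beta-lactamase reporter, grown in 2% charcoal-stripped serum. Compounds act for 16 hr; activity is the ch2/ch1 cleavage ratio, with same-well CellTiter-Glo viability run in parallel.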

Experiment [10] shares this target. Nature of the experiment: TOX21_PR_BLA_Followup_Antagonist_ratio: Tox21 HEK293 Progesterone Receptor (PR) Antagonism Beta-lactamase Follow-Up Assay, Ratio (AID 2283934).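 Also: PR-UAS-bla HEK293T cells stimulated with 1 nM R5020 agonist for 16 hr.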 In outline:
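Antagonist mode used 1 nM R5020 (final) as agonist on a beta-lactamase reporter line in HEK293T cells. Activity was taken from the substrate cleavage ratio after 16 hr exposure.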

Experiment [11] is described as follows: TOX21_PR_BLA_Followup_Antagonist_viability: Viability Assessment in the Tox21 HEK293 Progesterone Receptor (PR) Antagonism Beta-lactamase Follow-Up Assay (AID 2283936).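 Also: hits lower the luminescence signal meaning cytotoxicity.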 In outline:
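PR-UAS-bla HEK293T cells (3,000/well, 2% charcoal-stripped FBS) given compound plus R5020 agonist, 16 h at 37C. CellTiter-Glo added after bla read, 30 min at room temperature; luminescence loss indicates cytotoxicity.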

The target of experiment [12] is PGR (gene 5241) (UniProt P06401). Briefly: TOX21_PR_LUC_Followup_Agonist: Tox21 HEK293 Progesterone Receptor (PR) Agonism Luciferase Follow-Up Assay (AID 2283937; active = hit-call score of the fitted dose curve at least 0.9, where 1 is the maximum; inactive = score below 0.9). The procedure, abridged:
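Agonist mode: reporter cells carrying PR-A and luciferase are treated 16 h with test compounds at 37C. Luciferase induction is measured by luminescence and fitted upward against DMSO.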

Experiment [13] can be described thus: TOX21_PR_LUC_Followup_Antagonist_viability: Viability Assessment in the Tox21 HEK293 Progesterone Receptor (PR) Antagonism Luciferase Follow-Up Assay (AID 2283940). The procedure, abridged: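 Cellular ATP, measured with luciferase-coupled CellTiter-Glo, served as the viability endpoint after HEK293-PR-A-luc cells were exposed to test compounds for 16 h at 37C.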

The nature of experiment [14]: TOX21_PR_LUC_Followup_Agonist_viability: Viability Assessment in the Tox21 HEK293 Progesterone Receptor (PR) Agonism Luciferase Follow-Up Assay (AID 2283941).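 Also: loss of signal means cytotoxicity so actives lower viability.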 In outline: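 Luminescent ATP quantitation (CellTiter-Glo) serves as the read-out; a drop flags cytotoxic compounds. Cells are HEK293-PR-A-luc grown in 10% charcoal-stripped FBS, plated 3,000/well, and exposed to compound for 16 h.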

Experiment [15] can be described thus: CCTE_Harrill_HTTr_Apoptosis_MCF7: CCTE's 6-hour Apoptosis Assessment for the High-Throughput Transcriptomics (HTTr) Platform, in MCF-7 cells cultured in DMEM + 10% fetal bovine serum, Harrill Lab (AID 2284011; active = hit-call score of the fitted dose curve at least 0.9, where 1 is the maximum; inactive = score below 0.9). In outline:
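Cells are dosed with test chemicals at eight concentrations and imaged 6 hours later for caspase-3/7 activity using a green fluorogenic detection reagent. Activity is fitted in both directions against DMSO controls.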

Inconclusive results are not listed. Calls of active or inactive are those of the source. The calls were made as follows, unless noted: active = hit-call score of the fitted dose curve at least 0.9, where 1 is the maximum; inconclusive = response in the unintended direction; inactive = score below 0.9.

PGR (gene 5241), sequence (P06401 whole entry, looked up): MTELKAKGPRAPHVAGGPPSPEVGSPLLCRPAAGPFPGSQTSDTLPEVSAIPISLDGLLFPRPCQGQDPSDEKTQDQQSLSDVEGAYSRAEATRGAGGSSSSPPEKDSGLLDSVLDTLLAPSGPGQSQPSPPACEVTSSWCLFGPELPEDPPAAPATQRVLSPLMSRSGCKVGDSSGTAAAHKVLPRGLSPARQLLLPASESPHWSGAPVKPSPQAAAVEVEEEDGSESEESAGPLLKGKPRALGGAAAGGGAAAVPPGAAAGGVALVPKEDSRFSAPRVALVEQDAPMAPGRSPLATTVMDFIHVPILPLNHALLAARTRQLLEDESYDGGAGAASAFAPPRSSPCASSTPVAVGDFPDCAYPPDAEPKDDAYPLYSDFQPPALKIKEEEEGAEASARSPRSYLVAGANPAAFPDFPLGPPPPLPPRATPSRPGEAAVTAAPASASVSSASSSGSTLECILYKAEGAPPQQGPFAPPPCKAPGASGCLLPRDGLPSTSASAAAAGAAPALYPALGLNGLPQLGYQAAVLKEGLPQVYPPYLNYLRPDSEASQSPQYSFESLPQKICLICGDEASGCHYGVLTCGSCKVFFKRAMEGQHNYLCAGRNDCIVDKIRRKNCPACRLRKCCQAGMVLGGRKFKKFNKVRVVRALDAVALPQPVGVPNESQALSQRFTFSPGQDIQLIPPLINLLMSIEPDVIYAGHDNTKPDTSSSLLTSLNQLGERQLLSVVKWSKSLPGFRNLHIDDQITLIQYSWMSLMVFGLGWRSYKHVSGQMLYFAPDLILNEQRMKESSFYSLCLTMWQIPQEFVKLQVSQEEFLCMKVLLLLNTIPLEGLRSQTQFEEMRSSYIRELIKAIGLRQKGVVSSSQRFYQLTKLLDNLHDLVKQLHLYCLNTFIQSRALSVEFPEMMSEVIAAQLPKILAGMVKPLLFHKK
THRB (gene 7068), sequence (P10828 whole entry, looked up, the tested form may be a part): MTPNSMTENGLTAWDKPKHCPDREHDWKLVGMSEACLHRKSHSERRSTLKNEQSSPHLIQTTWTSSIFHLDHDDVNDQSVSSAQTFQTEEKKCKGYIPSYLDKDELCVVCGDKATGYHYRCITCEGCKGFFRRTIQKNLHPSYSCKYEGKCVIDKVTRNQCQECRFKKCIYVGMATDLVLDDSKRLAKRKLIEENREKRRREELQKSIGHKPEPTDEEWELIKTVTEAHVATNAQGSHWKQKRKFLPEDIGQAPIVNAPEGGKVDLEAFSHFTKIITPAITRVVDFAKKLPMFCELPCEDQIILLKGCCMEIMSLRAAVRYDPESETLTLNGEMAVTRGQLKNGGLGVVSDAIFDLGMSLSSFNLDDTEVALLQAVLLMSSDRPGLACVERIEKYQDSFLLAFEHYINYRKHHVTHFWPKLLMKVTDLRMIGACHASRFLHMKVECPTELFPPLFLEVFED
THRA (gene 7067), sequence (P10827 whole entry, looked up, the tested form may be a part): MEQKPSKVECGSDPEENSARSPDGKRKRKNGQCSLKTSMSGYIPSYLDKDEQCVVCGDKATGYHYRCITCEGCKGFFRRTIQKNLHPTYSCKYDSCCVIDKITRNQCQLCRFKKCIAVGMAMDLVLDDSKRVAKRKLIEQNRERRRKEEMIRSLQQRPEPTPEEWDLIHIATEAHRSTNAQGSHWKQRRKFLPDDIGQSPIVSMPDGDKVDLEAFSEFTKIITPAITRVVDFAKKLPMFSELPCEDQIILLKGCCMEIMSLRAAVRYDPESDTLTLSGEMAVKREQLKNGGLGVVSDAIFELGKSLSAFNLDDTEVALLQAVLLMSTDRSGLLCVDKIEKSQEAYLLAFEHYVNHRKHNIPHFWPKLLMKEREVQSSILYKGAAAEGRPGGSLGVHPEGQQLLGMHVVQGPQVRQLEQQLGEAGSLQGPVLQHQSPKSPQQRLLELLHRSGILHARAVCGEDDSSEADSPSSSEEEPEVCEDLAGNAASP

With `CCCCCCCCCCCCCCCl`, the outcome in experiment [1], in experiment [2], in experiment [3], in [4] and in experiment [5] was inactive.

On to `CCCN1CCC[C@H](c2cccc(O)c2)C1`, for which the result in experiment [1], in [2] and in experiment [4] was inactive.

With `N#C/C=C/C#N`, the result in experiment [1] and in experiment [4] was inactive. Also, in experiment [2], the AC50 is 93.4 µM (active).

Regarding `CC(=O)[C@H]1CC[C@H]2[C@@H]3CC[C@@H]4C[C@H](O)CC[C@]4(C)[C@H]3CC[C@]12C`, the outcome in [1], in [2], in experiment [3], in experiment [4], in experiment [6] and in experiment [5] was inactive. For the same compound, the result (in experiment [7]; with THRA (gene 7067); in experiment [8]; with THRB (gene 7068)) was inactive.

`Cc1cccc(C#N)c1`: the result in experiment [1], in [2], in [4], in experiment [6] and in [5] was inactive.

Regarding `CNCC(=O)c1ccc(O)c(O)c1`, the outcome in experiment [1], in experiment [2], in experiment [3] and in [6] was inactive.

As for `CCCCCCI`, the result in experiment [1], in experiment [2], in [4], in [6] and in [5] was inactive.

On to `C#C[C@]1(O)CC[C@H]2[C@@H]3CCC4=CC(=O)CCC4=C3C=C[C@@]21CC`, for which the outcome in experiment [1], in experiment [2], in experiment [3], in [4], in experiment [6] and in [5] was inactive. Also, the outcome (with PGR (gene 5241) [10]; in [11]; in experiment [13]; in experiment [14]) was inactive. The AC50 with PGR (gene 5241) [9] is 144 nM (active); with PGR (gene 5241) [12], 1.56 nM (active).

For `Nc1cc(Cl)ccc1O`, the AC50 was 49.9 µM (active) in [1], 59.7 µM (active) in [2], 62.6 µM (active) in experiment [4] and 54.8 µM (active) in experiment [5]. Further, the outcome in experiment [3] and in experiment [6] was inactive.

`Cc1nnc2n1-c1sc(Br)cc1C(c1ccccc1Cl)=NC2`: the outcome in [1], in [2], in experiment [3], in experiment [4], in experiment [6] and in experiment [5] was inactive.

In the case of `BrC(Br)Br`, the result in [1], in [2], in experiment [3], in [4], in experiment [6] and in [5] was inactive. Further, the result in [15] was inactive.

For `Oc1cccc(Cl)c1Cl`, the outcome in [1], in experiment [2], in [3], in experiment [4], in [6] and in experiment [5] was inactive.

In the case of `O=C(Cl)C(Cl)Cl`, the outcome in [1], in experiment [2], in experiment [4], in experiment [6] and in [5] was inactive.
